The list is not random: actives were taken first. Their share in the collection is about 4.7%.
TIM10 inh: inhibits growth of TIM10 yeast strain | inhibition, % at 10 µM | AID 463195 | S. cerevisiae TIM10 strain growth, BacTiter-Glo luminescence, 24 h | hit rate 1.4% among 330,000;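 active means inhibition of 40% or more at the single tested concentration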;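 further: wild-type TIM10 isogenic control strain grown at permissive 25 °C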
PfHsp90 yeast 2: inhibits growth of yeast expressing Plasmodium falciparum Hsp90. S. cerevisiae expressing PfHsp90, BacTiter-Glo ATP, 48 h; yeast lacking PDR1 and PDR3 efflux regulators. inhibition, % at 9.4 µM. hit rate 0.32% among 310,000. AID 504621;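 active means every replicate shows inhibition above about 80%, whatever the replicate mean, limit read from the data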;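 further: 0% = DMSO neutral controls and 100% = 20 µM radicicol positive controls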
tim23-1 inh: tim23-1 yeast growth inhibition. S. cerevisiae tim23-1 growth, BacTiter-Glo luminescence, 24 h. inhibition, % at 20 µM. hit rate 1.3% among 330,000;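 active means growth inhibition of the mutant yeast at or above 50%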;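 further: temperature-sensitive mutant grown at 25 °C; plate controls were DMSO-treated mutant yeast for no effect and medium wells lacking yeast for full effect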
tim10-1 inh: growth inhibitors of tim10-1 mutant yeast. hit rate 2.2% among 330,000. AID 463190. S. cerevisiae tim10-1 ts strain growth, BacTiter-Glo, 24 h. inhibition, % at 20 µM;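 active means inhibition of at least 40%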;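 further: mutant grown at 25 °C; 0% = DMSO wells with yeast and 100% = wells holding no yeast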
SKKanGAS inh: blocks kanamycin growth of S. pyogenes SKKanGAS strain; hit rate 1.3% among 300,000; BacTiter-Glo, 6 h; inhibition, % at 7.5 µM;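 active means mean replicate score, as percent of positive control median, at least 50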;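 further: strain carries kanamycin resistance gene driven by streptokinase promoter and grows in 40 µg/ml kanamycin; loss of luminescence reflects streptokinase promoter inhibition or plain growth inhibition; 0% = median of DMSO wells and 100% = positive control at its reference dose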
EBI2 block: antagonists of human EBI2 receptor | P32249 | hit rate 0.81% among 360,000 | inhibition, % at 5 µM | EBI2 beta-arrestin recruitment, luminescence, 7a,25-OHC stimulated; in the data active means inhibition above about 38%;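 further: enzyme fragment complementation signal reports receptor beta-arrestin coupling in cells; 0% = agonist plus DMSO wells and 100% = wells without agonist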
Target sequence (P32249 whole entry, looked up, the tested form may be a part): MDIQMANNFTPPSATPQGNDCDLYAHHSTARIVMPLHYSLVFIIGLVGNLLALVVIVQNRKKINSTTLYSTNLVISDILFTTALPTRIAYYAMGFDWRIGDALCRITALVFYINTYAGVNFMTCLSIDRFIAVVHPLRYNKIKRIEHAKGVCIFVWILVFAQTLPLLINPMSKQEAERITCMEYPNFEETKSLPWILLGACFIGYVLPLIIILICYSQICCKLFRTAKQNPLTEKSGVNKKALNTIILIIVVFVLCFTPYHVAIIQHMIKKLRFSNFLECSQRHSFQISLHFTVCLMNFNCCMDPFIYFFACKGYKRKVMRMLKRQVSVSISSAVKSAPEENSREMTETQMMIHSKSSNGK
tim10-1 conf: tim10-1 yeast growth inhibition, confirmed; AID 463213; hit rate 56% among 7,400; inhibition, % at 20 µM; shares compounds with tim10-1 inh; S. cerevisiae tim10-1 ts strain growth, BacTiter-Glo, 24 h;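 active means inhibition of yeast growth at or above a set limit in either of two repeat tests at 20 µM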;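 further: tim10-1 mutant grown at permissive 25 °C to find synthetic lethal compounds; 0% = DMSO yeast wells and 100% = medium wells without yeast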
Starred values were filed as active, the others as inactive; x = no result shown.

SMILES | TIM10 inh | PfHsp90 yeast 2 | tim23-1 inh | tim10-1 inh | SKKanGAS inh | EBI2 block | tim10-1 conf
CC(C)Cn1c(N)c(C(=O)COC(=O)/C=C/c2ccccc2)c(=O)n(C)c1=O | 17 | -7 | 22 | 42* | -2 | -17 | 22
CCc1ccc(OCC(=O)Nc2ccc(S(=O)(=O)N3CCOCC3)cc2)cc1 | 16 | x | 31 | 40 | 22 | 3 | 33*
CCCNC(=O)c1sc2c(c1C(=O)Nc1ccccn1)CCCC2 | 15 | 4 | 38 | 47* | -9 | 11 | 27
CCC(=O)Nc1nc2ccc3nc(C)sc3c2s1 | 23 | 14 | 21 | 48* | -4 | -7 | 23
CCCc1nnc(NC(=O)c2nc(S(=O)(=O)Cc3cccc(C)c3)ncc2Cl)s1 | 7 | 4 | 6 | 23 | 3 | 25 | x
Cc1ccc2cc(CN(CCN(C)C)C(=S)Nc3ccccc3)c(=O)[nH]c2c1C | 11 | x | 36 | 40* | 0 | -8 | 18
CC(=O)Oc1ccccc1C(=O)OCCN=C1NS(=O)(=O)c2ccccc21 | 6 | 1 | 7 | -5 | 2 | 2 | x
O=C1C2C(c3ccccc3)C=CC(c3ccccc3)C2C(=O)N1c1cccnc1 (centres undefined) | 18 | -2 | 44 | 13 | 1 | -10 | x
CCC(=O)Nc1cccc(C(=O)/C=C/c2ccccc2)c1 | 20 | 4 | 34 | 42* | -4 | -36 | 43*
COC(=O)c1cccc(CSc2nc(-c3ccccc3)c(C#N)c(=O)[nH]2)c1 | 18 | 16 | 28 | 47* | 35 | 8 | 8
Cc1cc(C)nc(NC(=O)c2c(F)c(F)c(F)c(C(=O)Nc3cc(C)cc(C)n3)c2F)c1 | 16 | x | 24 | -54 | 3 | 1 | x
CCOc1ccc(-n2c(C)nc3cc(C(=O)NCc4ccc5c(c4)OCO5)ccc32)cc1 | 8 | 9 | 38 | 47* | 4 | 27 | 35*
Cc1cc(Nc2ccccc2C(=O)O)n2ncnc2n1 | x | x | x | x | x | 3 | x
COc1ccc([N+](=O)[O-])cc1NS(=O)(=O)c1cccc(C(=O)OC2CCOC2=O)c1 (centres undefined) | 4 | -16 | -1 | -1 | x | -7 | x
Cc1cccc(COc2ccccc2C(=O)NC2CCC(O)CC2)c1 (centres undefined) | 0 | -6 | 17 | 13 | -5 | 2 | x
Cc1nnc(NC(=O)c2nc(S(=O)(=O)Cc3ccccc3)ncc2Cl)s1 | 16 | 21 | 15 | 15 | 6 | -10 | x
O=C(COC(=O)c1ccccc1C(=O)c1ccccc1)Nc1ccc(SC(F)F)cc1 | 40 | -26 | 39 | 41* | 0 | -31 | 31*
O=C(CCc1nnc2n(Cc3ccc(F)cc3)c(=O)c3ccccc3n12)N1CCN(c2ccccn2)CC1 | 19 | -9 | 21 | 35 | 16 | 18 | x
CCN(c1cccc(C)c1)S(=O)(=O)c1cc(CN2C(=O)c3cccnc3C2=O)ccc1OC | 8 | -1 | 2 | 17 | 1 | -2 | x
O=C(/C=C/c1cccs1)NC(=S)Nc1ccccc1 | 30 | x | -11 | 29 | 5 | 1 | x
COc1ccc(CCNC(=O)c2cc(-c3ccc(Cl)c(Cl)c3)oc2C)cc1 | 29 | 6 | 25 | 40* | 53* | 8 | 36*
COc1cnc(-c2ccccn2)nc1Sc1ccccc1Cl | 18 | x | 46 | 47* | -5 | 5 | 34*
O=C(O)c1ccc(COc2ccccc2C=C2C(=O)c3ccccc3C2=O)cc1 | 27 | -1 | 28 | 40 | 1 | -1 | 9
CC(C)(C)NS(=O)(=O)c1ccc(Oc2ncc(C(F)(F)F)cc2Cl)cc1 | 30 | -35 | 34 | 41* | 4 | 2 | 38*
Cc1cccc(C)c1OCC(=O)Nc1ccc(N2CCOCC2)cc1 | 11 | 1 | 15 | 20 | 10 | -9 | x
SMILES | TIM10 inh | PfHsp90 yeast 2 | tim23-1 inh | tim10-1 inh | SKKanGAS inh | EBI2 block | tim10-1 conf
CC(C)C(=O)NNC(=O)CN1CCN(c2nc(-c3ccccc3)cs2)CC1 | 11 | x | 3 | 11 | -10 | -7 | x
CCOc1cc(S(=O)(=O)N2CC=C(c3ccc(F)cc3)CC2)c(OCC)cc1-n1cnnn1 | -23 | 14 | -7 | -2 | -2 | 6 | x
COC(=O)[C@@]1(C(C)C)N=C(c2cc(OC)c(OC)c(OC)c2)[C@]2(O1)C(=O)N(Cc1ccc(OC)cc1)c1ccc(Br)cc12 | x | x | x | x | x | -1 | x
Cc1ccc2c(nc3s/c(=C\c4ccc(-c5ccccc5C(=O)O)o4)c(=O)n32)c1C | 33 | -46 | 47 | 46* | 26 | 16 | 18
COc1cccc(C=O)c1OCCN1C(=O)c2ccccc2C1=O | 24 | -22 | 49 | 13 | -4 | -2 | x
COC(C[C@@H](O)[C@@H](C)[C@@H](O)COCc1ccccc1)OC | -7 | 12 | 1 | -18 | 0 | 4 | x
COc1ccc2nc(SCC(C)=O)c(C#N)cc2c1 | 12 | -10 | 10 | 25 | -3 | 12 | x
Cc1ccc(-n2nc(-c3cccs3)cc2C(=O)NCC2CCCO2)c(C)c1 (centres undefined) | 37 | -17 | 7 | 41* | 0 | -2 | 28
Cc1cccc(C(=O)CC(=O)c2cc(Cl)ccc2O)c1 | 29 | 19 | 41 | 47* | 94* | 12 | 63*
Cc1ccc(C(=O)Cc2ccccc2)cc1 | x | -14 | x | x | x | -8 | x
N#C/C(=C\c1cccc(O)c1)C(=O)Nc1ccc2c(c1)OCCO2 | 38 | -14 | 38 | 20 | 10 | 8 | x
CC(C)NC(=S)N/N=C1\CCCCc2ccccc21 | 34 | -12 | 35 | 57* | 13 | -10 | 38*
FC(F)(F)c1cc(-c2ccccc2)nc(N2CCOCC2)n1 | -5 | 33 | -7 | 12 | 14 | -7 | x
O=C(NN1CCOCC1)c1ccc(Cl)s1 | -2 | -8 | 8 | -4 | 11 | -4 | x
CCc1cccc(CC)c1NC(=O)COC(=O)c1ccccc1-c1nc2ccccc2s1 | 10 | 0 | 26 | 44* | 8 | 22 | 19
Cc1ccn2c(NC(=O)c3ccccc3)c(-c3cccs3)nc2c1 | -21 | x | -4 | 6 | 2 | 0 | x
CC(C)c1ccc(C2C(C(=O)c3ccco3)=C(O)C(=O)N2CCN2CCOCC2)cc1 (centres undefined) | -5 | -3 | -6 | 0 | 4 | -7 | x
CCC1CCCCN1CCCNC(=O)c1ccc2c(c1)c(C)c(C)n2C (centres undefined) | 9 | -2 | 4 | -7 | -5 | 0 | x
COCCn1nnnc1C(CC(C)C)N1CCN(c2nc3ccccc3s2)CC1 (centres undefined) | 25 | 2 | 37 | 44* | -1 | -13 | 32*
COc1ccc(-n2nnnc2-c2cccc(OC)c2)cc1 | -7 | -4 | 1 | 44* | 0 | -19 | 13
COc1ccc(CN2C(=O)C(CC(=O)NC3CCCCC3)CC(C(=O)N(C)C)=C2C)cc1 (centres undefined) | x | x | x | x | x | 1 | x

Screening results as filed in PubChem BioAssay.
